Data on 37 compounds can be found in PMC5540273 (PLoS ONE, 2017).
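Note: KINOMEscan kinase panel screen.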

The first test concerns EPHB3. The note with it: concentration: 1 μM, replicates: in singlicate; n = 1.
Consider `COCCOCCOc1cc2ncc3c4ccc(C#N)cc4[nH]c3c2cc1OC`, for which the “%Inh” value amounted to 11%. Consider `Nc1n[nH]c2cnc(-c3ccccc3)cc12` [SB-642124], for which the “%Inh” value amounted to 16%. Still for that read-out and setting: to `CN1CCN(CCCNc2nccc(-c3c(-c4ccc(F)cc4)nn4cc(C(F)(F)F)ccc34)n2)CC1` [GW621581] belongs 0%; to `Nc1ncnc2c1nc(-c1ccccc1)n2-c1ccccc1` [SKF-97293], 29%. For the compound `Cl.NC(=O)c1cccc(Nc2nccc(Nc3ccc(Oc4c(Cl)cccc4Cl)c(Cl)c3)n2)c1` [GW659009], the “%Inh” value was 0%. For the compound `Cc1ccc(F)c(C(=O)Nc2cccc(-c3nn4ccccc4c3-c3ccnc(Nc4cccc(F)c4)n3)c2)c1F` [GSK361061], the “%Inh” value worked out at 9%. For the compound `COc1cccc(-c2ccc3c(NC(=O)C4CC4)n[nH]c3n2)c1` [SB-710903], the “%Inh” value stood at 24%.

As to `CC(=O)N1CCN(c2ccc(Nc3nccc(-c4sc(C(C)C)nc4-c4cccc(NS(=O)(=O)c5cccc(Cl)c5)c4)n3)cn2)CC1` [GSK1660437], the “%Inh” value is given as 0%. In the case of `C[C@@H]1CC[C@@H](C(=O)Nc2ccccc2)CN1c1cc(-c2ccc3c(N)n[nH]c3c2)nc(N)n1` [GSK2286062], the “%Inh” value is reported as 0%. As to `Clc1ccc(-c2nn3ncccc3c2-c2ccnc(Nc3ccc4c(c3)OCCO4)n2)cc1` [GW829116], the “%Inh” value was 7%.

In the case of `Cc1ccc(C(=O)N2CC[C@@H](O)C2)cc1-n1c(C)cc(OCc2ccc(F)cc2F)c(Br)c1=O`, the “%Inh” value came out at 0%.

For `CC(=O)Nc1nc2cnc(Nc3cc(NC(=O)c4cccc(C5(C#N)CC5)c4Cl)ccc3C)nc2s1`, the “%Inh” value is on record as 10%. Turning to `c1ccc(-c2cnc3nccnn23)cc1` [AH20685], the “%Inh” value worked out at 1%.

As to `CCn1c(-c2nonc2N)nc2c(C#CC(C)(C)O)nc(OC[C@H](N)c3ccccc3)cc21` [GSK943949], the “%Inh” value was determined as 0%.

Consider `Cl.Cl.NCC(C(=O)Nc1cc(Br)c(-c2ccnc3[nH]ccc23)s1)c1ccccc1` (stereo not drawn) [GSK1269851], for which the “%Inh” value is given as 27%.

Regarding `COc1cccc(C2=C(Nc3ccc(Cl)c(C(=O)O)c3)C(=O)NC2=O)c1` [SB-390769], the “%Inh” value worked out at 10%. On to `Cc1cccc(Nc2nc(N[C@H]3CCNC3)ncc2C(N)=O)c1.Cl` [GSK2197149], for which the “%Inh” value amounted to 12%.

A further test has as its system EPHB4. The note with it: concentration: 1 μM, replicates: in singlicate; n = 1.
With `Cc1ccc(C(=O)Nc2ccc(Nc3ccnc4cc(-c5nccs5)ccc34)cc2O)cc1.Cl` [GW494702], the “%Inh” value was determined as 12%. For `CC(C)c1nc(-c2cccc(NS(=O)(=O)c3c(F)cccc3F)c2F)c(-c2ccnc(Nc3ccc(N4CCOCC4)nc3)n2)s1` [GSK2008607], the “%Inh” value is 0%.

As to `Cl.c1ccc(-c2ccc3c(Nc4ccc5[nH]ccc5c4)ccnc3c2)nc1` [GW440138], the “%Inh” value is on record as 5%. `Nc1ncc(-c2cccnc2)c2scc(-c3ccc4c(c3)CCN4C(=O)Cc3ccccc3)c12` [GSK683281]: the “%Inh” value was found to be 2%. On the same count and under the same terms, with `COc1cc(Nc2nccc(-c3c(-c4cccc(NC(=O)c5c(F)cccc5F)c4)nn4ccccc34)n2)cc(OC)c1OC` [GSK323521] the figure was 8%.

For `CCc1ccc(-c2ccc3c(c2)-c2c(cnn2C)S(=O)(=O)N3C)cc1`, the “%Inh” value stood at 1%. With `COC(=O)Nc1nc2cc(Oc3ccc(NC(=O)Nc4cc(C(F)(F)F)ccc4F)cn3)ccc2[nH]1.Cl.Cl` [GW681170], the “%Inh” value worked out at 55%. On to `Cc1occc1-c1ncc(OC[C@@H](N)Cc2c[nH]c3ccccc23)cc1-c1ccc2[nH]nc(C)c2c1.O=C(O)C(F)(F)F` [GSK682037], for which the “%Inh” value was determined as 14%. `O=C(Nc1cccc(Oc2ccc3nc(NC(=O)C4CC4)cn3n2)c1)c1ccccc1C(F)(F)F`: the “%Inh” value is listed as 10%. On to `CSc1cccc2c(-c3ccncn3)c(-c3ccc(F)cc3)nn12` [GW514786], for which the “%Inh” value was found to be 2%. The same measure, in the same setting: to `COc1cc(Nc2ncc3c(C)nc(-c4cc5ccccc5[nH]4)n3n2)cc(OC)c1OC` [GW869516] belongs 47%; to `O=C(Nc1cccc(-c2nn3ccccc3c2-c2ccnc(Nc3cccc(C(F)(F)F)c3)n2)c1)c1c(F)cccc1F` [GSK292658], 0%; to `CNC(=O)c1ccccc1Nc1nc(Nc2ccc(N3CCOCC3)cc2)ncc1Cl.Cl` [GSK1576028], 46%. With `Cl.c1ccc(-c2ccc3c(Nc4ccc5[nH]ncc5c4)ccnc3c2)nc1` [GW440137], the “%Inh” value was 6%. Consider `Cl.Cl.NCC(NC(=O)c1cc(-c2ccccc2)c(-c2ccnc3[nH]ccc23)s1)c1ccccc1` (stereo not drawn) [GSK1321561], for which the “%Inh” value turned out to be 19%.

In the case of `COc1cc2c(cc1OCCN1CCNCC1)ncc1c3ccc(C#N)cc3[nH]c21`, the “%Inh” value is 0%. In the case of `CCn1c(-c2nonc2N)nc2c(C#CC(C)(C)O)ncc(OCCCCN)c21.O=C(O)C(F)(F)F.O=C(O)C(F)(F)F` [GSK507274], the “%Inh” value amounted to 29%. With `COc1cc(Nc2nccc(-c3c(-c4cccc(NC(=O)c5c(F)cccc5F)c4)nn4ncccc34)n2)cc(OC)c1OC` [GSK327238], the “%Inh” value was 15%. Turning to `COc1cc(Nc2nccc(N3CCC(NC(=O)Nc4cccc(C(C)=O)c4)C3)n2)cc(OC)c1OC` (stereo not drawn) [GSK1379753], the “%Inh” value is 6%.

`CN(C)S(=O)(=O)c1cc(-c2ccc3nccc(-c4cccc(S(N)(=O)=O)c4)c3c2)cnc1N` [GSK1669921]: the “%Inh” value was 16%. As to `COCCOCCOc1cc2ncc3c4ccc(C#N)cc4[nH]c3c2cc1OC`, the “%Inh” value is 25%. For the compound `Nc1n[nH]c2cnc(-c3ccccc3)cc12` [SB-642124], the “%Inh” value turned out to be 18%. For the compound `CN1CCN(CCCNc2nccc(-c3c(-c4ccc(F)cc4)nn4cc(C(F)(F)F)ccc34)n2)CC1` [GW621581], the “%Inh” value is on record as 9%. As to `Nc1ncnc2c1nc(-c1ccccc1)n2-c1ccccc1` [SKF-97293], the “%Inh” value was determined as 10%. Regarding `Cl.NC(=O)c1cccc(Nc2nccc(Nc3ccc(Oc4c(Cl)cccc4Cl)c(Cl)c3)n2)c1` [GW659009], the “%Inh” value worked out at 0%. For the compound `Cc1ccc(F)c(C(=O)Nc2cccc(-c3nn4ccccc4c3-c3ccnc(Nc4cccc(F)c4)n3)c2)c1F` [GSK361061], the “%Inh” value is given as 10%. Take `COc1cccc(-c2ccc3c(NC(=O)C4CC4)n[nH]c3n2)c1` [SB-710903]: the “%Inh” value was determined as 16%. Same read-out and setting: to `CC(=O)N1CCN(c2ccc(Nc3nccc(-c4sc(C(C)C)nc4-c4cccc(NS(=O)(=O)c5cccc(Cl)c5)c4)n3)cn2)CC1` [GSK1660437] belongs 0%; to `C[C@@H]1CC[C@@H](C(=O)Nc2ccccc2)CN1c1cc(-c2ccc3c(N)n[nH]c3c2)nc(N)n1` [GSK2286062], 10%. As to `Clc1ccc(-c2nn3ncccc3c2-c2ccnc(Nc3ccc4c(c3)OCCO4)n2)cc1` [GW829116], the “%Inh” value came out at 0%.

With `Cc1ccc(C(=O)N2CC[C@@H](O)C2)cc1-n1c(C)cc(OCc2ccc(F)cc2F)c(Br)c1=O`, the “%Inh” value is on record as 0%. As to `CC(=O)Nc1nc2cnc(Nc3cc(NC(=O)c4cccc(C5(C#N)CC5)c4Cl)ccc3C)nc2s1`, the “%Inh” value amounted to 34%. As for `c1ccc(-c2cnc3nccnn23)cc1` [AH20685], the “%Inh” value came out at 0%.

For `CCn1c(-c2nonc2N)nc2c(C#CC(C)(C)O)nc(OC[C@H](N)c3ccccc3)cc21` [GSK943949], the “%Inh” value is reported as 0%. `Cl.Cl.NCC(C(=O)Nc1cc(Br)c(-c2ccnc3[nH]ccc23)s1)c1ccccc1` (stereo not drawn) [GSK1269851]: the “%Inh” value came out at 42%. Still for that read-out and setting: with `COc1cccc(C2=C(Nc3ccc(Cl)c(C(=O)O)c3)C(=O)NC2=O)c1` [SB-390769] the figure was 10%; with `Cc1cccc(Nc2nc(N[C@H]3CCNC3)ncc2C(N)=O)c1.Cl` [GSK2197149], 0%.
